Where “and” joins values, the source holds several entries; their conditions need not be identical. Equal entries are not always repeated. Results filed as inconclusive are left out. Where a structure was tested more than once in an assay, its records may differ in their call. Calls of active or inactive are those of the source. The calls were made as follows, unless noted: active = hit-call score of the fitted dose curve at least 0.9, where 1 is the maximum; inactive = score below 0.9.

The nature of test [1]: CCTE_Shafer_MEA_acute_burst_number: CCTE's Neural Acute Assay for Single-Electrode Bursts, Shafer Lab (AID 2284013). The essentials: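 Primary rat cortical neurons on 16-electrode MEA wells, treated on DIV 13 or 15 with compound at 0.03-40 uM. Single-electrode burst count from 40-min recordings at 37 C before and after exposure; percent change from baseline per well, DMSO negative control.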

Test [2] can be described thus: CCTE_Shafer_MEA_acute_per_burst_spike_number_mean: CCTE's Neural Acute Assay for Average Number of Spikes Per Burst, Shafer Lab (AID 2284015).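 Also: hits are decreases in mean spikes per burst versus baseline.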 The essentials:
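Read-out: percent change in mean spikes per burst, each well's post-exposure 40-min recording versus its own 40-min baseline. Rat cortical cultures, DIV 13 or 15, compounds 0.03-40 uM; DMSO is negative control, loss-of-signal fitting.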

Test [3] in a line: CCTE_Shafer_MEA_acute_interburst_interval_mean: CCTE's Neural Acute Assay for Mean Interburst Interval, Shafer Lab (AID 2284016).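 Also: percent change of mean interburst interval versus each well's own pre-dose baseline; curves fitted for decrease in interburst interval relative to DMSO.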 The essentials: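 Rat cortical cultures, DIV 13/15; 20 min equilibration, 40 min baseline, compound 0.03-40 uM, 40 min re-recording, 37 C. Spikes detected at 8x rms noise (300-5000 Hz band-pass). Endpoint: % change in interburst interval, fitted in loss direction vs DMSO.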

A short description of test [4]: CCTE_Shafer_MEA_acute_burst_percentage_mean: CCTE's Neural Acute Assay for Percentage of Spikes in a Burst, Shafer Lab (AID 2284017).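 As to AC50: curve fitted for loss of signal so potency reflects decreased burst percentage.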 The procedure, abridged:
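Rat cortical cultures, DIV 13/15, 37 C. Spikes detected at 8x rms noise (300-5000 Hz band-pass). Burst spikes/total spikes averaged across electrodes per well; % change post- vs pre-treatment (40 min each), loss-of-signal fit vs DMSO.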

Test [5] in a line: CCTE_Shafer_MEA_acute_per_network_burst_spike_number_mean: CCTE's Neural Acute Assay for Average Number of Spikes in a Network Burst, Shafer Lab (AID 2284019).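 As to AC50: curve fitted for loss of signal so actives reduce spikes per network burst.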 The procedure, abridged:
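Rat primary cortical neurons on 48-well MEA at DIV 13 or 15, 37 C; compounds 0.03-40 uM, at least three wells each. 40-min baseline then 40-min exposure recording; percent change in mean spikes per network burst.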

Test [6] in a line: CCTE_Shafer_MEA_acute_per_network_burst_spike_number_std: CCTE's Neural Acute Assay for Standard Deviation of Number of Spikes in a Network Burst, Shafer Lab (AID 2284020).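 Also: fitted for decrease in spike-number SD versus DMSO so actives lower it.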 The essentials:
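Rat primary cortical neurons on 48-well MEA (16 electrodes/well), treated DIV 13 or 15 at 0.03-40 uM, ≥3 wells per compound. 40 min recordings at 37 C before and after dosing; value is percent change in network-burst spike-number SD, negative direction vs DMSO.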

Test [7] can be described thus: CCTE_Shafer_MEA_acute_per_network_burst_electrodes_number_mean: CCTE's Neural Acute Assay for Mean Number of Electrodes in a Network Burst, Shafer Lab (AID 2284021).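 Also: curves fitted for decreases only so hits reduce electrodes per burst.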 The essentials: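 Percent change from baseline was computed as mean electrode count per network burst, comparing 40 min recordings before and during compound (0.03-40 uM) exposure. Cultures were rat cortical neurons at DIV 13 or 15, recorded on MEAs at 37 C with an adaptive 8x rms threshold.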

A short description of test [8]: CCTE_Shafer_MEA_acute_network_burst_percentage: CCTE's Neural Acute Assay for Percentage of Network Bursts, Shafer Lab (AID 2284022).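 Also: curves fitted for loss so actives lower network burst percentage.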 The procedure, abridged: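 Network burst percentage (spikes in network bursts divided by total spikes) recorded at 37 C over 40 min baseline and 40 min after compound, 0.03-40 uM, in rat cortical cultures at DIV 13 or 15. Analysed as percent change from baseline versus DMSO.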

Test [9] in a line: CCTE_Shafer_MEA_acute_cross_correlation_area: CCTE's Neural Acute Assay for Area of Cross Correlation, Shafer Lab (AID 2284024).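 Also: area under pooled inter-electrode spike cross-correlation near zero lag as percent change from own baseline; curves fitted for loss of cross-correlation area so actives lower synchrony.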 The essentials: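 Percent change in well-wide cross-correlation area (window around zero lag) between 40 min baseline and 40 min post-compound recordings, 37 C; rat cortical cultures on MEA at DIV 13 or 15, dosed 0.03-40 uM, wells needing >/= 10 active electrodes.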

Test [10] deals with Estrogen receptor (Homo sapiens) (UniProt P03372). Put plainly: CCTE_Deisenroth_AIME_96WELL_LUC_Active: CCTE's 96-well Estrogen Receptor Transactivation Assay with AIME metabolic competence (ERTA luciferase; metabolism positive), Deisenroth Lab (AID 2284023; active = hit-call score of the fitted dose curve at least 0.9, where 1 is the maximum). The procedure, abridged: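 Chemicals pre-incubated 2 h with alginate-immobilized phenobarbital/beta-naphthoflavone-induced male Sprague Dawley rat liver S9, then medium transferred to VM7Luc4E2 cells for 24 h luciferase read-out. 10-point series 0.002 - 200 uM; fitted relative to 17beta-estradiol.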
Sequence of Estrogen receptor (Homo sapiens) (P03372 whole entry, looked up): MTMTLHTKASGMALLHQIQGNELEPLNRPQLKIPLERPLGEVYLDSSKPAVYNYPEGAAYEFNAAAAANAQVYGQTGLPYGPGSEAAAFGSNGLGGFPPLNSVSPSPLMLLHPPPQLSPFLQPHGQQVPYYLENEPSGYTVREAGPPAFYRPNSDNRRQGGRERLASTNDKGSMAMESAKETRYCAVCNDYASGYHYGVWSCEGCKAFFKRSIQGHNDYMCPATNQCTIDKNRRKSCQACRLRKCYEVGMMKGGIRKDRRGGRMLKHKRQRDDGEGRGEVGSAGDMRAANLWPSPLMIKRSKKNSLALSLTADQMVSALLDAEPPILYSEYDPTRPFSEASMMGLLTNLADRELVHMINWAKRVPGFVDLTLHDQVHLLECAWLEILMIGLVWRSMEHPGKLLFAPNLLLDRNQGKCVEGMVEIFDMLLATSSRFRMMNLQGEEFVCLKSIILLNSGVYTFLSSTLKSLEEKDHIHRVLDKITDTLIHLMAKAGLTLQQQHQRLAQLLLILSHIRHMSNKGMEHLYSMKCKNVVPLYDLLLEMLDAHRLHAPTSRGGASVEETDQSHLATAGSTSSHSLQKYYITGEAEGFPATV

Regarding `ClC1=C(Cl)[C@]2(Cl)[C@@H]3[C@@H](Cl)[C@H]4O[C@H]4[C@@H]3C1(Cl)C2(Cl)Cl`, the AC50 in [1] was 54 nM (active); in [4], 0.0303 µM (active); in test [5] it was 70.9 nM (active); in test [6] it was 248 nM (active); in test [7] it was 95.6 nM (active); in test [8] it was 88.4 nM (active). For the same compound, in test [9], the AC50 was 118 nM (active). Also, the result in test [2] and in test [3] was inactive.
As for `COc1ccc(O)c(C(C)(C)C)c1`, the outcome in test [1], in test [2], in test [3], in test [5], in test [6] and in [7] was inactive. The call in [8] and in [9] was inactive. Moreover, the AC50 in test [2] is 15 µM (active) and 185 nM (active); in [3] it was 31900 nM (active); in test [4], 15 µM (active) and 1.45 µM (active) and 32.8 µM (active); in test [5] it was 144 nM (active); in test [6], 90.3 nM (active); in [7], 449 nM (active). Also, the AC50 in [8] was 30800 nM (active); in test [9], 44.4 nM (active).
For the compound `ClC1=C(Cl)[C@]2(Cl)[C@@H]3[C@@H]4C[C@@H]([C@H]5O[C@@H]45)[C@@H]3[C@@]1(Cl)C2(Cl)Cl`, the AC50 in test [1] is 508 nM (active); in test [2] it was 126 nM (active); in test [4] it was 0.0949 µM (active); in test [5], 135 nM (active); in [6] it was 338 nM (active); in test [7] it was 116 nM (active). Besides, the AC50 was 192 nM (active) in test [8] and 318 nM (active) in test [9]. Besides, the compound was called inactive in test [3].
As to `Nc1ccc(-c2ccc(N)cc2)cc1`, the result in test [1], in test [2], in test [3], in test [4], in test [5] and in [6] was inactive. Further, the result in test [7], in [8] and in test [9] was inactive.
On to `c1cc2ccc3cccc4ccc(c1)c2c34`, for which the compound was called inactive in test [10].
As for `CCCN(CCC)N=O`, the outcome in test [1], in [2], in [3], in test [4], in test [5] and in test [6] was inactive. Moreover, the compound was called inactive in test [7], in test [8] and in test [9].
`CN(C)CCO`: the compound was classed as inactive in [1], in test [2], in [3], in test [4], in test [5] and in test [6]. Besides, the result in test [7], in test [8] and in test [9] was inactive.
Turning to `COS(=O)(=O)OC`, the result in [1], in test [2], in [3], in [4], in test [5] and in [6] was inactive. Also, the compound was called inactive in [7], in test [8] and in test [9].
Take `Clc1ccc(C(Cl)(Cl)Cl)cc1`: the outcome in [1], in test [2], in [3], in test [4], in test [5] and in test [6] was inactive. Further, the outcome in [7], in [8] and in test [9] was inactive.
For `ClC(Cl)=C(c1ccc(Cl)cc1)c1ccc(Cl)cc1`, the call in test [1], in test [2], in [3], in [5], in test [6] and in [7] was inactive. The compound was classed as inactive in [8] and in test [9]. In addition, the AC50 in [4] is 33.2 µM (active).
As to `CCCCCCCCCc1ccc(O)cc1`, the compound was classed as inactive in [1], in [3], in test [5] and in test [9]. Also, the AC50 in test [2] is 11100 nM (active); in [4] it was 22.5 µM (active); in test [6] it was 9300 nM (active); in [7] it was 20000 nM (active); in [8], 31000 nM (active).
Regarding `CCC(C)(c1ccc(O)cc1)c1ccc(O)cc1`, the result in [1], in [2], in test [3], in test [4], in [5] and in [6] was inactive. Also, the compound was classed as inactive in test [7] and in test [9]. Further, the AC50 in test [8] was 3310 nM (active).
`CC(c1ccc(O)cc1)(c1ccc(O)cc1)c1ccc(O)cc1`: the compound was called inactive in test [1], in test [3], in [5], in [6], in [7] and in test [8]. Further, the compound was classed as inactive in test [9]. The AC50 in [4] is 29.6 µM (active).
Turning to `O=C(NC(=O)c1c(F)cccc1F)Nc1cc(Cl)c(OC(F)(F)C(F)F)c(Cl)c1`, the result in test [1], in test [2], in test [4], in [5], in test [6] and in test [7] was inactive. Further, the compound was classed as inactive in test [9]. The AC50 in test [3] and in test [8] was 20000 nM (active) throughout.

The term AC50 denotes the midpoint of the concentration-response curve, whichever way the signal moves.

The record behind these values is PubChem BioAssay (EPA / NIEHS).
